Measurements as given in PubChem BioAssay.
Activity calls are given as the source filed them.

Columns and labels:
[1] = small molecules captured by biotinylated probe aFSTL3 – biochemical, small-molecule microarray, fluorescence 635/667, stem cell growth factor project, primary screen (AID 1064); details: higher = more signal;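 note: measures binding of the biotinylated anti-FSTL3 antibody to printed compounds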
[2] = binders from COS7 lysate, DM2A8 probe, primary screen, torsin A project, cell lysate, small-molecule microarray, fluorescence 635/667 (AID 1065); details: higher = more signal, COS7 lysate expressing mutant human TOR1A
[3] = small molecules captured by biotinylated probe aFGF2 – biochemical, small-molecule microarray, fluorescence 635/667, stem cell growth factor project, primary screen (AID 1067); details: higher = more signal;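 note: measures binding of biotinylated aFGF2 protein to printed compounds on slides; z-score merges feature fluorescence and signal-to-noise across triplicate slides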
[4] = small molecules captured by biotinylated probe aFGF10 – biochemical, small-molecule microarray, fluorescence 635/667, stem cell growth factor project, primary screen (AID 1071); details: higher = more signal;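 note: score merges 667 nm spot intensity and signal to noise from triplicate slides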
[5] = molecular target: Neurogenic locus notch homolog protein 2 (Homo sapiens) (UniProt Q04721); assay: small molecules binding Notch2 protein – biochemical, small-molecule microarray, 635 nm fluorescence, stem cell growth factors, primary screen (AID 1073); details: higher = more signal
Neurogenic locus notch homolog protein 2 (Homo sapiens), sequence (Q04721 whole entry, looked up, canonical isoform): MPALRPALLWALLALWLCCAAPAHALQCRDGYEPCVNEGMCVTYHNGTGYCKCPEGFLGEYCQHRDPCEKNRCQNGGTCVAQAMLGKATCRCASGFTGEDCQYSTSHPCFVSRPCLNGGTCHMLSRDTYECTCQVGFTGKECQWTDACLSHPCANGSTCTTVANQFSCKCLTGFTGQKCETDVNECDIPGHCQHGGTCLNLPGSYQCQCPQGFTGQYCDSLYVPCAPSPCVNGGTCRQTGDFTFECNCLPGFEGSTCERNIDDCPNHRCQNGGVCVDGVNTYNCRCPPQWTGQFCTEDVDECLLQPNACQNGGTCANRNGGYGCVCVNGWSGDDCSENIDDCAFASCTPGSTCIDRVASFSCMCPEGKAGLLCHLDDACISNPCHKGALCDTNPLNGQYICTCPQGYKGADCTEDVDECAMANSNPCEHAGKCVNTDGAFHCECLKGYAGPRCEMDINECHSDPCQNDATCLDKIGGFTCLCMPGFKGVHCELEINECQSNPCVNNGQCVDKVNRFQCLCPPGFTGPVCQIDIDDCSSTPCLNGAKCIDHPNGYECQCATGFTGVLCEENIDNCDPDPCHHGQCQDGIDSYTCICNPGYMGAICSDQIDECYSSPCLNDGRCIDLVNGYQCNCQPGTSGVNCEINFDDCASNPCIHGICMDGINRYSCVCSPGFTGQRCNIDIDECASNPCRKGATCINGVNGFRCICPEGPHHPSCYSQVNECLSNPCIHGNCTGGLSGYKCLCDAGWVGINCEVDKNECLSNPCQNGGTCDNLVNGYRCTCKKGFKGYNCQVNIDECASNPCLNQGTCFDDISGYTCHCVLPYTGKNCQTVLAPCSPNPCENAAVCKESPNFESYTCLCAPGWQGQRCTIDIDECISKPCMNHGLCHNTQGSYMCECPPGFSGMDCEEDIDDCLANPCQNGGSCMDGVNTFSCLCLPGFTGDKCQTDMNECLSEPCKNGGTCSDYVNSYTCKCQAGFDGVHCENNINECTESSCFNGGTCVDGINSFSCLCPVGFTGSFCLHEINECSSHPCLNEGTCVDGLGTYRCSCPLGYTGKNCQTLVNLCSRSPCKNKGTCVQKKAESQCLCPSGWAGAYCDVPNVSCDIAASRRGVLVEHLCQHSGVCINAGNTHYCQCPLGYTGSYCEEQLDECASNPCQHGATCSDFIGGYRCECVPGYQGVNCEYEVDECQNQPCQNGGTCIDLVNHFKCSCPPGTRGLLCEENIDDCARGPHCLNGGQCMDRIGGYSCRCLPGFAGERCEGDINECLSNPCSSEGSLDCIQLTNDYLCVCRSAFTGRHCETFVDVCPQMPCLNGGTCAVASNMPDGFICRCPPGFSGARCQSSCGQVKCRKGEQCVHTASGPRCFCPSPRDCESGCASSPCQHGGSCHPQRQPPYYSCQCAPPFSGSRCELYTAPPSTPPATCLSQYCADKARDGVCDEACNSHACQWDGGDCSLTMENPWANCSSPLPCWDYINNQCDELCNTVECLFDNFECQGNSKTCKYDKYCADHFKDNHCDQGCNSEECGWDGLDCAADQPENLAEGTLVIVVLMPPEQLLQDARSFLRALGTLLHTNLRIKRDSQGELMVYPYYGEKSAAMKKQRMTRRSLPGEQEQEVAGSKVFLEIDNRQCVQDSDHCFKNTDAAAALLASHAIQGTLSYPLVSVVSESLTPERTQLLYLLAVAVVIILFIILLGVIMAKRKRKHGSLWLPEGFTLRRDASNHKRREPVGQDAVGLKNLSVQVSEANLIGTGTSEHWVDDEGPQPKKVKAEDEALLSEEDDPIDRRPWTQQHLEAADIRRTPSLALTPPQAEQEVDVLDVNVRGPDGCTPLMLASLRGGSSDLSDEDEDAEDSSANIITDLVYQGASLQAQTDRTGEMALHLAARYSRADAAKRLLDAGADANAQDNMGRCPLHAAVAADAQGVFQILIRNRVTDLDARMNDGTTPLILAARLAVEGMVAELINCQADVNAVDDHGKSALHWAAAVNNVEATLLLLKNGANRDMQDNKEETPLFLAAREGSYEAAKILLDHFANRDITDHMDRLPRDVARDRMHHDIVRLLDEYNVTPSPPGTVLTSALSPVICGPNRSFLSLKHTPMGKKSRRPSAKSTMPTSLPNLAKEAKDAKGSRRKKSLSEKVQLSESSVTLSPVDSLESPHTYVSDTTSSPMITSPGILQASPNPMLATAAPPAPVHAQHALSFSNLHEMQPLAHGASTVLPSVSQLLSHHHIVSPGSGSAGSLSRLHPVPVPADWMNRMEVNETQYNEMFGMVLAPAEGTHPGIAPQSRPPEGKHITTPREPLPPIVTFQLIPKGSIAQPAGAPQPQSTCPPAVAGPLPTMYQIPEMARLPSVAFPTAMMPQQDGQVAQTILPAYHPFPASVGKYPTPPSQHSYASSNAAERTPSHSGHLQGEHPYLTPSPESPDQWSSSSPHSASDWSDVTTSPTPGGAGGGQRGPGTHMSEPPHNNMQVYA

[6] = molecular target: Pro-neuregulin-1, membrane-bound isoform (Homo sapiens) (UniProt Q02297); assay: small molecules binding neuregulin-1 protein – biochemical, small-molecule microarray, fluorescence 635/667, psychiatric disease protein project, primary screen (AID 1075); details: NRG1 binding, 635 nm fluorescence, higher = more signal;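 note: score combines 667 nm spot fluorescence with signal to noise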
Pro-neuregulin-1, membrane-bound isoform (Homo sapiens), sequence (Q02297 whole entry, looked up, the tested form may be a part, canonical isoform): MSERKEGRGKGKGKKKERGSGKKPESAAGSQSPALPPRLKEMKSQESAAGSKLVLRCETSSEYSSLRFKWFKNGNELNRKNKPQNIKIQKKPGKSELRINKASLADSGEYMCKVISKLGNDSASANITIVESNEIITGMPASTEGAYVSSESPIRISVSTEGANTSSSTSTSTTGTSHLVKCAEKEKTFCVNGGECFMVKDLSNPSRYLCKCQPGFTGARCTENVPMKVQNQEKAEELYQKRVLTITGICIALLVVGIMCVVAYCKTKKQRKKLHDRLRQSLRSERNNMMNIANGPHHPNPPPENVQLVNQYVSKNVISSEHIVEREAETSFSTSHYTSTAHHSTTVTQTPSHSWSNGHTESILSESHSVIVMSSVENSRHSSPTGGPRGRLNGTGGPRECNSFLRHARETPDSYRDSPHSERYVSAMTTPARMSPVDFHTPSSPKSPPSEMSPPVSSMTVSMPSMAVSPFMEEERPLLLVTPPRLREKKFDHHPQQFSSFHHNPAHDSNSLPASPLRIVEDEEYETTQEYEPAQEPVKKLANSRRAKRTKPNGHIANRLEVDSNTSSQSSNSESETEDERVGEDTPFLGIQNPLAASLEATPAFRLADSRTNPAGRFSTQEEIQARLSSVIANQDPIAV

[7] = tested on: Neuregulin-1 EGF-like domain; assay: small molecules binding NRG1 EGF domain – biochemical, small-molecule microarray, 635 nm fluorescence, primary screen (AID 1081); details: higher = more signal;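 note: binding of the protein to compounds printed on small-molecule microarray slides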
[8] = FRG1 expression reporter modulators in myotubes – cell-based, C2C12 myotubes, firefly/Renilla luciferase, luminescence, FRG1 inhibition for FSHD, primary screen (AID 1084); details: FRG1 promoter luciferase, higher = more signal, called active from +8 up or from −8 down
[9] = small molecules captured by biotinylated probe aFST – biochemical, small-molecule microarray, fluorescence 635/667, stem cell growth factor project, primary screen (AID 1086); details: higher = more signal;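 note: score merges 667 nm fluorescence with signal-to-noise of each printed compound spot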
[10] = binders of probe aHhip on microarray, primary screen, stem cell growth factor project, biochemical, small-molecule microarray, fluorescence 635/667 (AID 1087); details: higher = more signal;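 note: score merges spot fluorescence at 667nm with spot signal to noise ratio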

Compound | composite z-score [1] | composite z-score [2] | composite z-score [3] | composite z-score [4] | composite z-score [5] | composite z-score [6] | composite z-score [7] | z-score [8] | composite z-score [9] | composite z-score [10]
C=C(/C(=C/C[C@H](OC(C)=O)c1ccc(CO)o1)c1cnc2ccccc2c1)C(C)C | -0.519 | 1.01 | 0.0122 | 1.01 | 1.5 | 1.68 | 1.04 | 0.938 (inactive) | 0.846 | -0.0296
COC(=O)[C@@]1(Cc2ccc(F)cc2)[C@H]2c3cc(C(=O)N(C)C)n(CCc4ccc(OC)c(Br)c4)c3C[C@H]2CN1C(=O)c1ccccc1 | 0.859 | -0.694 | 0.361 | 0.675 | 0.716 | 0.988 | 1.29 | 3.92 (inactive) | 1.48 | 0.424
CC(=O)N1CC2(CC2)CC1c1ccccc1 (stereo not given) | 0.392 | 1.04 | -0.14 | 0.242 | 0.437 | 0.163 | 0.413 | 2.2 (inactive) | 0.661 | 0.533
Cc1ccc(S[C@]2(C(=O)O)CC(=O)N(C3CCCCC3)[C@@H]2c2ccc(CO)cc2I)cc1 | -0.0155 | 0.165 | -0.0986 | 0.52 | 0.762 | 1.43 | 1.2 | -0.163 (inactive) | 1.23 | -0.0898
COc1ccc(CCNC(=O)[C@@H]2c3ccccc3C(=O)N(C3CCCCC3)[C@H]2c2ccc(CO)cc2)cc1 | 0.0003 | 1.3 | 0.104 | 0.329 | 0.785 | 1.05 | 1.24 | -0.335 (inactive) | 0.246 | -0.0645
CC(C)[Si](C#C[Si](C(C)C)(C(C)C)C(C)C)(O[C@H](c1ccccc1)c1cn(Cc2ccccc2)nn1)C(C)C | -0.353 | 0.213 | -0.1 | 0.311 | 0.615 | -0.16 | 0.928 | 0.133 (inactive) | 0.276 | 0.0808
COc1ccc(C#Cc2ccc3c(c2)[C@]2(C(=O)N3)[C@H](c3ccc(O)cc3)N3[C@H](c4ccccc4)[C@H](c4ccccc4)OC(=O)[C@H]3[C@@H]2C(=O)Nc2nc3ccccc3s2)cc1 | -0.552 | -0.133 | -0.0242 | 0.534 | 1.6 | 1.69 | 1.36 | 1.33 (inactive) | 1.01 | 0.113
C=CC[C@@H](OC(=O)Nc1ccc(SC)cc1)c1ccc(O)c(F)c1 | 0.401 | 0.601 | -0.0729 | 0.165 | -0.131 | 1.7 | 1.21 | 6.7 (inactive) | -0.277 | -0.0645
CC(C)[Si](C#CCCCC#N)(O[C@H](c1ccccc1)c1cn(Cc2ccccc2)nn1)C(C)C | -0.281 | 0.704 | -0.0728 | 0.335 | 0.879 | 0.048 | 1.13 | -2.06 (inactive) | 0.775 | 0.095
COc1ccc([Si](C)(C)[C@@H]2[C@@H](CCO)O[C@]3(C(=O)N(Cc4cccc(NC(=O)[C@H](C)O)c4)c4ccccc43)[C@H]2C)cc1 | -0.328 | 0.263 | -0.053 | 1.23 | 0.487 | 1.07 | 1.14 | -3.53 (inactive) | 0.146 | -0.249
CCCC[C@@H](O)C1=C(COC)C[C@H]2C(=O)N(C)C(=O)[C@H]2[C@H]1CO | -0.439 | 0.131 | -0.176 | 0.466 | -0.02 | -0.321 | -0.282 | -1.21 (inactive) | 0.0794 | -0.16
COc1cc(C(O)C2C=CC3C(=O)N(C)C(=O)C3N2Nc2ccccc2)cc(OC)c1OC (stereo not given) | 1.3 | 0.723 | 0.341 | 0.602 | 1.25 | 1.83 | 1.35 | -0.818 (inactive) | 1.53 | 0.592
O=C(C1N=C(c2ccc(OCCCO)cc2)N(c2ccccc2)O1)N1CCCCC1 (stereo not given) | 0.819 | 1.49 | 0.182 | 0.938 | 1.05 | 1.99 | 1.36 | 2.39 (inactive) | 1.13 | -0.0952
O=C1OCCC/C=C\[C@H]2OC34C=CCN(c5ccc6ccccc6c5)C(=O)[C@H]3N(CCO)C(=O)[C@@H]4C12 (stereo not given in full) | 0.24 | -0.514 | -0.159 | -0.818 | -1.23 | 1.6 | 1.04 | 0.751 (inactive) | -0.667 | -0.423
O=C1OCCC=C[C@H]2OC34C=CCN(Cn5nnc6ccccc65)C(=O)[C@H]3N(CCCO)C(=O)[C@@H]4C12 (stereo not given in full) | 0.32 | -0.173 | -0.116 | -0.169 | -1.3 | -0.763 | 0.437 | 0.0397 (inactive) | -0.601 | -0.236
COc1ccc(CCNC(=O)[C@@]2(c3ccc([N+](=O)[O-])cc3)CC(=O)N(C3CCCCC3)[C@@H]2c2ccc(CO)cc2)cc1 | 0.376 | 0.409 | 0.0598 | 0.325 | 0.58 | 1.54 | 1.23 | -0.517 (inactive) | 0.602 | 0.177
C=CCNC(=O)[C@@H]1[C@H]2C(=O)O[C@H](c3ccccc3)[C@H](c3ccccc3)N2[C@H](c2ccccc2OCCO)[C@@]12C(=O)N(C(=O)OCCOC)c1ccc(C#CC3(O)CCCCCC3)cc12 | -0.249 | 0.356 | -0.0004 | 0.427 | 1.14 | 1.16 | 1.14 | -0.257 (inactive) | 0.771 | -0.0994

Compound | composite z-score [1] | composite z-score [2] | composite z-score [3] | composite z-score [4] | composite z-score [5] | composite z-score [6] | composite z-score [7] | z-score [8] | composite z-score [9] | composite z-score [10]
CCOC(=O)C[C@H]1[C@H](OC(=O)Cc2ccc3c(c2)OCO3)[C@@H](NC(=O)c2ccc3ccccc3n2)c2cc(OCCCO)ccc2N1C(=O)c1ccc2ccccc2n1 | -0.5 | 0.185 | -0.103 | 1.03 | 0.568 | 0.54 | 1.01 | -2.11 (inactive) | 0.37 | 0.171
CCCC=C(CCC)[C@@H](NC(=O)c1cccs1)c1ccc(C(=O)OC)cc1 | 2.23 | 0.392 | 0.905 | 1.1 | 0.592 | 0.028 | 0.648 | 0.874 (inactive) | 2.61 | 1.39
CCOC(=O)C[C@H]1[C@H](OC(=O)c2ccc(-c3ccccc3)cc2)[C@@H](NC(=O)CC(C)C)c2cc(OCCCO)ccc2N1C(=O)c1ccc2ccccc2n1 | -0.459 | 0.176 | -0.149 | 0.205 | 0.458 | 0.491 | 0.76 | 0.375 (inactive) | 0.185 | 0.1
CCOC(=O)C[C@H]1[C@H](OC(=O)c2ccc(C(=O)c3ccccc3)cc2)[C@@H](NC(=O)CC(C)C)c2cc(OCCCO)ccc2N1C(=O)c1ccccc1 | -0.399 | 0.275 | -0.0266 | 0.542 | 1.2 | 0.807 | 0.996 | -0.16 (inactive) | 0.766 | 0.0129
C=CCC(OC(C)=O)[C@@H]1[C@@H](N(Cc2cccc3ccccc23)C(=O)Cc2ccc(F)cc2)c2cc(OCCCO)ccc2N1C(=O)c1ccc2ccccc2c1 (stereo not given in full) | -0.0968 | -0.0168 | -0.0925 | 0.0597 | -0.108 | -0.398 | -0.691 | -1.72 (inactive) | -0.0779 | 0.0722
COc1ccc([C@H]2OC[C@@H]3C[C@H](Cc4ccccc4)C(=O)N32)cc1 | -0.458 | 0.7 | -0.0376 | 0.219 | 0.423 | -0.465 | 0.684 | 0.18 (inactive) | 0.277 | 0.107
C=CCNC(=O)[C@@H]1[C@H]2C(=O)O[C@H](c3ccccc3)[C@H](c3ccccc3)N2[C@H](c2ccccc2OCCO)[C@@]12C(=O)Nc1ccc(C#CCC(C(=O)OC)C(=O)OC)cc12 | -0.44 | 0.491 | -0.116 | 0.422 | 0.894 | 1.39 | 1.28 | 1.1 (inactive) | -0.437 | -0.347
COCCOC(=O)N1C(=O)[C@@]2(c3cc(C#CCCO)ccc31)[C@H](C(=O)Nc1nc3ccccc3s1)[C@H]1C(=O)O[C@H](c3ccccc3)[C@H](c3ccccc3)N1[C@@H]2c1ccc(O)cc1 | -0.223 | 0.9 | -0.0403 | 0.83 | 1.53 | 1.07 | 0.72 | -0.948 (inactive) | 0.346 | 0.0505
CCOC(=O)C1=CC[C@@H](c2ccccc2F)N(S(=O)(=O)c2ccc(C)cc2)[C@H]1c1ccccc1 | -0.419 | -0.0956 | -0.0253 | 0.765 | 1.46 | 0.65 | 0.677 | -3.46 (inactive) | 0.789 | -0.11
COc1cccc(C)c1NC(=O)O[C@H]1[C@H](OC(=O)Nc2ccccc2-c2ccccc2)[C@H](OC(=O)Nc2ccccc2-c2ccccc2)[C@@H](OC)O[C@@H]1CO | -0.205 | 0.0513 | 0.137 | 0.542 | 1.46 | 1.46 | 1.14 | 0.379 (inactive) | 1.48 | -0.219
COc1cc(NN2C(C(O)c3ccc(N(C)C)cc3)C=CC3C(=O)N(c4ccccc4)C(=O)C32)cc(OC)c1OC (stereo not given) | 0.817 | 0.0214 | 0.107 | 0.396 | 1.18 | 0.465 | 1.13 | 1.44 (inactive) | 0.588 | -0.0618
O=C1C2C=CC(C(O)C3CC=CCC3)N(Nc3ccccc3)C2C(=O)N1c1ccccc1 (stereo not given) | 0.877 | -0.129 | 0.122 | 0.397 | 1.61 | 1.3 | 1.28 | -1.16 (inactive) | 1.89 | -0.323
CCOC(=O)C1=C[C@@H](C(C)C)N(S(=O)(=O)c2ccc(C)cc2)[C@H]1c1ccc(C(F)(F)F)cc1 | -0.235 | 0.231 | 0.112 | 1.05 | 1.67 | 0.497 | 1.22 | -2.54 (inactive) | 1.69 | 0.0873
CC1CC/C=C\[C@H]2OC34C=CCN(c5ccc6ccccc6c5)C(=O)[C@H]3N(CCCO)C(=O)[C@@H]4C2C(=O)O1 (stereo not given in full) | 0.932 | -0.541 | -0.188 | -1.25 | -0.746 | 1.19 | -0.459 | 2.62 (inactive) | -0.757 | -0.19
O=C1CS(=O)(=O)C(c2cccc([N+](=O)[O-])c2)N1c1ccccc1 (stereo not given) | 0.63 | 1.79 | 0.467 | 0.446 | 0.936 | 1.66 | 1.19 | -0.997 (inactive) | 0.822 | 1.56
O=C1[C@H]2C=C(I)[C@H](C[C@@H]2OCCOCCO)[C@@]12CO2 | -0.444 | 0.97 | -0.0877 | 0.454 | 0.67 | -0.183 | 0.653 | 0.843 (inactive) | -0.192 | 0.0722
